According to PubChem BioAssay (EPA / NIEHS):
Results filed as inconclusive are left out. Activity calls are given as the source filed them. The calls were made as follows, unless noted: active = hit-call score of the fitted dose curve at least 0.9, where 1 is the maximum; inactive = score below 0.9.

Key:
[1] = CCTE_Mundy_HCI_Cortical_Synap_Neur_Matur_NeuriteSpotCountPerNeuron: CCTE's Synaptogenesis and Neurite Maturation Assay in rat cortical cells for Neurite Spot Count per Neuron Count, Mundy Lab (AID 2284215)
Procedure, shortened: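 Read-out: neurite-associated synaptophysin puncta per neuron, imaged by high-content analysis after MAP2, synaptophysin and Hoechst staining. Rat primary cortical cultures, dosed DIV 7 through DIV 12; DMSO served as baseline.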

[2] = CCTE_Mundy_HCI_Cortical_Synap_Neur_Matur_SynapseCount: CCTE's Synaptogenesis and Neurite Maturation Assay in rat cortical cells for Synapse Count, Mundy Lab (AID 2284218)
Procedure, shortened: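 Read-out: synapse number per neuron, automated high-content imaging of fixed cells immunostained for MAP2 and synaptophysin plus Hoechst nuclei. Rat primary cortical cultures, AraC at DIV 5, chemical dosing DIV 7–12. Positive-direction fit relative to DMSO.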

[3] = CCTE_Mundy_HCI_Cortical_Synap_Neur_Matur_NeuriteCount: CCTE's Synaptogenesis and Neurite Maturation Assay in rat cortical cells for Neurite Count, Mundy Lab (AID 2284222);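 also: exposure from day 7 to day 12 in vitro with readout at day 12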
Procedure, shortened: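 In this multiplexed morphology readout, rat primary cortical neurons are fixed at DIV 12 following dosing at DIV 7 and stained for MAP2, synaptophysin and nuclei. High-content image analysis yields neurite count.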

[4] = CCTE_Mundy_HCI_Cortical_Synap_Neur_Matur_CellBodySpotCount: CCTE's Synaptogenesis and Neurite Maturation Assay in rat cortical cells for Cell Body Spot Count, Mundy Lab (AID 2284223)
Procedure, shortened: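 Read-out: cell body-associated synaptophysin puncta per neuron, imaged after MAP2, synaptophysin and Hoechst staining. Rat cortical cells, AraC DIV 5, chemical dosing DIV 7, fixation DIV 12. Activity fitted in positive direction relative to DMSO baseline.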

[5] = CCTE_Mundy_HCI_hNP1_Pro_ResponderAvgInten: CCTE's Proliferation Assay in human neuroprogenitor cells, Mundy Lab (AID 2284224; active = hit-call score of the fitted dose curve at least 0.9, where 1 is the maximum;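 also: human neural progenitor cells hNP1 derived from WA09 embryonic stem cells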)
Procedure, shortened: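 Human neuroprogenitors (hNP1, WA09 lineage) receive test chemical after 40 to 44 hours of attachment. A four-hour BrdU pulse begins twenty hours later, followed by fixation and high content imaging; signal is referenced to DMSO controls.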

[6] = UKN2_HCS_IMR90_cell_viability: Viability Assessment in the University of Konstanz (UKN) Leist Lab Neural Crest Cell Migration Assay in human induced IMR90 Pluripotent Stem Cells (UKN2) (AID 2284233);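 also: viability of neural crest cells differentiated from IMR90 iPSC measured by calcein-AM fluorescence imaging; cells exposed to compound for 24 h after a 24 h migration phase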
Procedure, shortened: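 cMINC format, iPSC-derived neural crest (IMR90); 24 h migration (EGF/FGF, N2-S), then 24 h toxicant. Calcein-AM/H-33342 stain 30 min; fluorescence intensity by HCS; DMSO-normalised, bidirectional fitting.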

[7] = CCTE_Mundy_HCI_Cortical_NOG_NeuronCount: CCTE's Neurite Outgrowth Assay in rat cortical cells for Neuron Count, Mundy Lab (AID 2284236; active = hit-call score of the fitted dose curve at least 0.9, where 1 is the maximum;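 also: neurons counted by imaging betaIII-tubulin and Hoechst stained cortical cells; cells exposed to compound for about 48 hours before fixation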)
Procedure, shortened: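 Read-out: neuron number by high-content imaging of betaIII-tubulin (Alexa Fluor-488) and Hoechst-labelled rat primary cortical cells.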

[8] = CCTE_Mundy_HCI_Cortical_NOG_BPCount: CCTE's Neurite Outgrowth Assay in rat cortical cells for Branch Point Count, Mundy Lab (AID 2284237)
Procedure, shortened: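 Measured 50.33 h after dosing, this morphology endpoint uses rat primary cortical cultures labelled for betaIII-tubulin. Branch points are quantified by high-content imaging, with DMSO as negative control and baseline.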

[9] = CCTE_Mundy_HCI_hNP1_Casp3_7: CCTE's Caspase-Glo 3/7 Assay in human neuroprogenitor cells for Apoptosis, Mundy Lab (AID 2284240)
Procedure, shortened: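 Neuroepithelial-lineage stem cells from WA09 embryonic cells were treated with chemicals after 40–44 h of culture. Twenty-four hours later, caspase-3/7 activation was detected luminescently after a 30 min room-temperature reagent step, with DMSO as baseline.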

[10] = CCTE_Mundy_HCI_hNP1_CellTiter: CCTE's Cell Titer-Glo 2 Assay in human neuroprogenitor cells for Viability, Mundy Lab (AID 2284241; active = hit-call score of the fitted dose curve at least 0.9, where 1 is the maximum)
Procedure, shortened: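 Measures ATP content in human neural progenitors derived from WA09 embryonic cells. Read-out at 26.5 hours after dosing, with DMSO serving as the negative control and baseline.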

[11] = CCTE_Mundy_HCI_Cortical_Synap_Neur_Matur_NeuronCount: CCTE's Synaptogenesis and Neurite Maturation Assay in rat cortical cells for Neuron Count, Mundy Lab (AID 2284242; active = hit-call score of the fitted dose curve at least 0.9, where 1 is the maximum)
Procedure, shortened: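 Rat cortical cultures; AraC DIV 5; chemical dosing + media change DIV 7 to DIV 12 (288.33 h readout). Fix, Hoechst, anti-MAP2/anti-synaptophysin immunostain; HCI neuron count vs DMSO baseline.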

[12] = IUF_NPC2c_oligodendrocyte_migration_120hr: Leibniz Research Institute for Environmental Medicine (IUF) 120-hour Neural Progenitor Cell Migration Assay for Oligodendrocyte Migration (NPC2c) (AID 2284297);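 also: O4-positive oligodendrocyte migration distance divided by radial glia migration distance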
Procedure, shortened: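 hNPC spheres (GW 16-19 cortex), PDL/laminin, DMEM/F12 3:1 + 1% N2, 37C. Dosing day 0–5, half feed day 3, DMSO ≤0.1%. Fixed 120 h; O4 ICC + Hoechst, HCI. Readout: mean oligodendrocyte distance from sphere edge / radial glia distance.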

[13] = IUF_NPC2a_radial_glia_migration_120hr: Leibniz Research Institute for Environmental Medicine (IUF) 120-hour Neural Progenitor Cell Migration Assay for Radial Glia Migration (NPC2a) (AID 2284298)
Procedure, shortened: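 Hoechst-stained nuclei imaged at 120 h; algorithm maps sphere core by densest nuclei, sets migration edge at density threshold, gives radial glia migration distance (um) per well vs DMSO. hNPC spheres (0.3 mm), PDL/laminin, DMEM/F12 3:1 + 1% N2.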

[14] = IUF_NPC2a_radial_glia_migration_72hr: Leibniz Research Institute for Environmental Medicine (IUF) 72-hour Neural Progenitor Cell Migration Assay for Radial Glia Migration (NPC2a) (AID 2284299)
Procedure, shortened: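 Readout: mean of four manual brightfield measurements of radial glia migration distance (um) at 72 h. hNPC spheres (0.3 mm) exposed to 7 compound concentrations plus solvent control on PDL/laminin, 37C, 5% CO2; activity fitted relative to DMSO.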

[15] = IUF_NPC2b_neuronal_migration_120hr: Leibniz Research Institute for Environmental Medicine (IUF) 120-hour Neural Progenitor Cell Migration Assay for Neuron Migration (NPC2b) (AID 2284300)
Procedure, shortened: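 hNPC spheres, PDL/laminin, DMEM:F12 3:1 + 1% N2, 37C/5% CO2; 7 concentrations + solvent control (DMSO ≤0.1%), 5 d exposure, half-feed day 3. Fix 120 h, TUBB3 ICC, HCI: mean neuron migration distance ÷ glia distance.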

[16] = IUF_NPC3_neuronal_differentiation_120hr: Leibniz Research Institute for Environmental Medicine (IUF) 120-hour Neuronal Differentiation Assay (NPC3) (AID 2284301)
Procedure, shortened: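 Neuronal differentiation of primary human neural progenitors measured by high-content imaging: percent TUBB3+ of Hoechst+ nuclei within migrated area at 120 h, seven-point serial dilution plus solvent control, gain or loss relative to DMSO.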

[17] = IUF_NPC4_neurite_length_120hr: Leibniz Research Institute for Environmental Medicine (IUF) 120-hour Neuronal Morphology Assay for Neurite Length (NPC4) (AID 2284302)
Procedure, shortened: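 Neurons from differentiating human fetal neural progenitor spheres are scored for average neurite length after five days of compound exposure. Fitting uses DMSO as negative control.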

[18] = IUF_NPC4_neurite_area_120hr: Leibniz Research Institute for Environmental Medicine (IUF) 120-hour Neuronal Morphology Assay for Neurite Area (NPC4) (AID 2284305; active = hit-call score of the fitted dose curve at least 0.9, where 1 is the maximum)
Procedure, shortened: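 Endpoint at 120 h: automated imaging of TUBB3/Hoechst-stained differentiating human neural progenitor spheres, neurite area per neuron from skeletonization. DMSO solvent control, not above 0.1%, set the baseline; medium was half-replaced on day 3.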

[19] = IUF_NPC2-5_cytotoxicity_72hr: Cytotoxicity Assessment at 72 hours in the Leibniz Research Institute for Environmental Medicine (IUF) Neural Progenitor Cell Migration and Differentiation Assay for Cytotoxicity (NPC2-5) (AID 2284306; active = hit-call score of the fitted dose curve at least 0.9, where 1 is the maximum;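 also: LDH release into supernatant measured by resorufin fluorescence marking membrane damage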)
Procedure, shortened: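 Primary human neural progenitor spheres migrate and differentiate on laminin. Compound is present from the start of differentiation, with DMSO kept at or below 0.1%. At 72 h, supernatant LDH is quantified fluorometrically, with values fitted in the positive direction.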

[20] = IUF_NPC2-5_cell_number_120hr: Cell Number Assessment at 120 hours in the Leibniz Research Institute for Environmental Medicine (IUF) Neural Progenitor Cell Migration and Differentiation Assay (NPC2-5) (AID 2284308);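 also: count of Hoechst-stained nuclei in migration zone around plated human neural progenitor spheres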
Procedure, shortened: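 Hoechst-stained nuclei within the migration area were counted by automated high content imaging after 120 h. Single hNPC spheres differentiated on poly-D-lysine/laminin in DMEM/F12 (3:1) with 1% N2, compound present throughout, DMSO ≤0.1%.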

[21] = IUF_NPC2-5_viability_120hr: Viability Assessment at 120 hours in the Leibniz Research Institute for Environmental Medicine (IUF) Neural Progenitor Cell Migration and Differentiation Assay (NPC2-5) (AID 2284312)
Procedure, shortened: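 Human fetal (GW 16-19) neural progenitor spheres of 0.3 mm were plated on poly-D-lysine/laminin in N2 differentiation medium and exposed from day 0 for 120 h, with half-medium refresh at day 3. Viability was read as alamar blue resazurin-to-resorufin fluorescence against DMSO.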

[22] = CCTE_Mundy_HCI_iCellGluta_NOG_NeuriteLength: CCTE's Neurite Outgrowth Assay in iCellGluta cells for Neurite Length, Mundy Lab (AID 2284318; active = hit-call score of the fitted dose curve at least 0.9, where 1 is the maximum)
Procedure, shortened: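 Automated high-content imaging of betaIII-tubulin (Alexa Fluor-488) and Hoechst-stained cells gave neurite length, normalized to the DMSO baseline.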

[23] = IUF_NPC1_cytotoxicity_72hr: Cytotoxicity Assessment at 72 hours in the Leibniz Research Institute for Environmental Medicine (IUF) Neural Progenitor Cell Proliferation Assay (NPC1) (AID 2284332; active = hit-call score of the fitted dose curve at least 0.9, where 1 is the maximum;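 also: rising LDH signal means more cytotoxicity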)
Procedure, shortened: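 LDH in supernatant, resazurin→resorufin fluorescence (RFU), 72 h exposure, no re-dosing. Cells: primary hNPC spheres, one per well, EGF+FGF medium, 37C/5% CO2, pH 7.2-7.6. Fit: positive direction vs baseline and dynamic range.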

[24] = CCTE_Mundy_HCI_iCellGluta_NOG_NeuronCount: CCTE's Neurite Outgrowth Assay in iCellGluta cells for Neuron Count, Mundy Lab (AID 2284340; active = hit-call score of the fitted dose curve at least 0.9, where 1 is the maximum;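 also: cells fixed about 48 h after compound addition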)
Procedure, shortened: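 Neuron count read by automated high-content imaging of Hoechst 33342 and betaIII-tubulin/Alexa Fluor-488 labelling in human iPSC glutamatergic neurons. Activity fitted relative to DMSO.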

[25] = CCTE_Mundy_HCI_iCellGluta_NOG_NeuriteCount: CCTE's Neurite Outgrowth Assay in iCellGluta cells for Neurite Count, Mundy Lab (AID 2284342; active = hit-call score of the fitted dose curve at least 0.9, where 1 is the maximum;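 also: chemical exposure about 48 hours starting 2 hours after plating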)

Measured: outcome

CC(C)O
inactive: [1] | [2] | [3] | [4] | [5] | [6] | [7] | [8] | [9] | [10] | [11] | [12] | [13] | [14] | [15] | [16] | [17] | [18] | [19] | [20] | [21] | [22] | [23] | [24] | [25]
